Growth data for seven compounds are collected here from PubChem BioAssay (NCI).

Where “and” joins values, the source holds several entries; their conditions need not be identical. Identical values can stand only once. About 83,000 compounds went through this panel and 20% of them were active in at least one assay; those are over-represented in the sample as a whole.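 A percent growth of 40 corresponds to 60% growth inhibition; 0 means no net growth; -100 means all cells died. Active threshold: below 10.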 The source holds several records for some structures; these can differ, active in one and inactive in another. Calls of active or inactive are those of the source.

Common to all, as to assay: NCI-60 one-dose screen, 48 h (100 = growth as untreated, 0 = no growth, -100 = all killed)
Holding throughout (conditions): 10 µM unless noted

The test system of assay [1] is DU-145 prostate.
The subject of assay [2] is K-562 leukemia.
Assay [3] concerns MDA-MB-231 breast.
Assay [4] has as its system RXF 393 renal.
Assay [5] relates to SF-268 CNS.
Assay [6] relates to SF-295 CNS.
Assay [7] relates to SF-539 CNS.
For assay [8], the system named is UACC-257 melanoma.
Assay [9] concerns M14 melanoma.
Assay [10] relates to HCT-15 colon.
Assay [11] deals with HT29 colon.
Assay [12] concerns SNB-75 CNS.
Assay [13] concerns SNB-19 CNS.
The test system of assay [14] is U251 CNS.
Assay [15] relates to PC-3 prostate.
Assay [16] deals with SK-MEL-5 melanoma.
The subject of assay [17] is UACC-62 melanoma.
Assay [18] has as its system LOX IMVI melanoma.
Assay [19] concerns SK-MEL-28 melanoma.
For assay [20], the system named is MALME-3M melanoma.

Regarding `ClCCOCCOc1ccc(C2CCCCC2)cc1`, the growth is 102% (inactive) in assay [1]; 118% (inactive) in [2]; 103% (inactive) in assay [3]; 101% (inactive) in assay [4]; 109% (inactive) in [5]; 97.1% (inactive) in assay [6]. In addition, the growth in assay [7] was 102% (inactive); in assay [8], 91.2% (inactive); in assay [9], 108% (inactive); in assay [10], 105% (inactive); in assay [11] it was 106% (inactive); in [12], 98.2% (inactive). The growth in assay [13] was 98.4% (inactive); in assay [14] it was 89.7% (inactive); in [15] it was 101% (inactive); in assay [16], 98.8% (inactive); in [17], 98.6% (inactive); in assay [18] it was 107% (inactive). Besides, the growth in assay [19] is 102% (inactive).
For `CCCCCCCCCCCCCCCc1ccc(N)c(OC2OC(CO)C(O)C(O)C2O)c1` (stereo unspecified), the growth in assay [1] is 119% (inactive); in assay [2] it was 83.4% (inactive); in [20] it was 22.5% (inactive); in assay [3], 70% (inactive); in assay [5], 99% (inactive); in assay [6], 92.2% (inactive). The growth was 93.4% (inactive) in assay [7]; 51.5% (inactive) in [8]; 82.5% (inactive) in [9]; 98.4% (inactive) in assay [10]; 103% (inactive) in assay [11]; 101% (inactive) in assay [13]. The growth in assay [14] was 89.7% (inactive); in [15], 58.3% (inactive); in assay [17] it was 76.3% (inactive); in assay [19] it was 112% (inactive).
As to `Fc1ccc([I+]c2ccc(F)cc2)cc1`, the growth was 92.1% (inactive) in [1]; 43.2% (inactive) in assay [2]; 61.1% (inactive) in assay [20]; 101% (inactive) in assay [4]; 58.9% (inactive) in assay [5]; 95.4% (inactive) in assay [6]. Moreover, the growth in assay [7] was 62.1% (inactive); in assay [8], 85.5% (inactive); in assay [9], 79% (inactive); in assay [10] it was 94.3% (inactive); in [11] it was 38.2% (inactive); in assay [12] it was 80% (inactive). The growth in assay [13] was 70% (inactive); in assay [14] it was 66.4% (inactive); in assay [15], 63.5% (inactive); in assay [16] it was 52.2% (inactive); in assay [17] it was 82.5% (inactive); in assay [18], 47.9% (inactive). Further, the growth in assay [19] is 95.8% (inactive).
Regarding `O=C1NC(N/N=C\C(O)C(O)C(O)CO)=N/C1=C/c1ccc(Cl)cc1` (stereo unspecified), in assay [17], the growth is 3.82% [100 µM] (active) and -100% [100 µM] (active) and 32.5% [100 µM] (inactive).
As to `O=C(CO)C(O)C(O)C(O)C(O)CO` (stereo unspecified), the growth in assay [1] is 110% (inactive) and 109% (inactive); in [2], 108% (inactive) and 117% (inactive); in assay [20] it was 109% (inactive) and 117% (inactive); in [4], 119% (inactive) and 117% (inactive); in assay [5], 102% (inactive) and 104% (inactive); in assay [6], 105% (inactive) and 102% (inactive). The growth in assay [7] was 107% (inactive) and 96.5% (inactive); in assay [8] it was 93.9% (inactive) and 95.8% (inactive); in assay [9], 103% (inactive) and 96.2% (inactive); in [10] it was 103% (inactive); in [11], 109% (inactive); in assay [12], 106% (inactive) and 89.1% (inactive). Also, the growth was 104% (inactive) and 103% (inactive) in [13]; 95.7% (inactive) and 95.4% (inactive) in [14]; 101% (inactive) and 96.1% (inactive) in [15]; 95.4% (inactive) and 103% (inactive) in [16]; 98.3% (inactive) and 101% (inactive) in assay [17]; 108% (inactive) and 101% (inactive) in [19].
With `Oc1ccc(Cc2ccccc2Cl)c(O)c1`, the growth in [2] is 91.5% (inactive); in [3], 71.7% (inactive); in [4], 83.9% (inactive); in assay [7], 93.9% (inactive); in [8], 93.2% (inactive); in assay [9], 99.1% (inactive). The growth is 97.2% (inactive) in assay [10]; 106% (inactive) in assay [11]; 80.5% (inactive) in assay [12]; 100% (inactive) in assay [13]; 96.2% (inactive) in [14]; 82.5% (inactive) in assay [15]. Also, the growth was 97.7% (inactive) in assay [16], 85.7% (inactive) in assay [17] and 110% (inactive) in assay [19].
For `O=c1[nH]cnc2c1ncn2C1OC(CO)C(O)C1O` (stereo unspecified), the growth in assay [1] was 126% (inactive) and 133% (inactive) and 112% (inactive); in assay [2] it was 105% (inactive) and 108% (inactive) and 113% (inactive); in [20], 131% (inactive) and 124% (inactive) and 110% (inactive); in assay [3], 110% (inactive) and 105% (inactive) and 108% (inactive); in assay [4] it was 129% (inactive) and 118% (inactive); in assay [5] it was 114% (inactive) and 112% (inactive) and 94.2% (inactive). The growth is 124% (inactive) and 111% (inactive) and 88.8% (inactive) in [6]; 113% (inactive) and 96.1% (inactive) in [7]; 104% (inactive) and 119% (inactive) in assay [8]; 100% (inactive) and 107% (inactive) and 98.2% (inactive) in assay [9]; 135% (inactive) and 124% (inactive) and 110% (inactive) in assay [10]; 116% (inactive) and 109% (inactive) in [11]. For the same compound, the growth in assay [12] was 115% (inactive) and 99.9% (inactive) and 98.8% (inactive); in assay [13] it was 99.5% (inactive) and 106% (inactive) and 93.5% (inactive); in assay [14] it was 108% (inactive) and 110% (inactive) and 102% (inactive); in [15], 89.3% (inactive) and 81.6% (inactive) and 98.8% (inactive); in assay [17] it was 96.1% (inactive) and 106% (inactive) and 98.6% (inactive); in assay [19] it was 113% (inactive) and 116% (inactive) and 118% (inactive).
